Results published in paper PMC4552634, “A New Set of Chemical Starting Points with Plasmodium falciparum Transmission-Blocking Potential for Antimalarial Drug Discovery” (PLoS ONE, 2015).
In all, about 13,000 compounds went through this assay and about 3,200 (25%) showed an effect of 50% or more. The list shows a part of the results.

What follows are molecules tested on P. falciparum stage V gametocytes. Details: 48 h, 5 µM; inhibitor.
Set-up: BacTiter-Glo ATP luminescence viability of purified stage V gametocytes in 384-well plates, per cent inhibition versus DMSO
In the case of CC(Cc1ccc(OCCN2CCN(c3ccccc3)CC2)cc1)NCC(O)c1cccc(Cl)c1F (stereo not shown) [TCMDC-131531], the “% Inhibition” value is reported as 24.37%. For CCC(C)CN1CCC(N(C)c2cc(NC(=O)c3ccc(F)cc3)ccn2)CC1 (stereo not shown) [TCMDC-134951], the “% Inhibition” value was 19.56%. For Cc1[nH]c(C)c(-c2ccc(C(=O)c3ccc(Cl)cc3)cc2)c(=O)c1Cl [TCMDC-137413], the “% Inhibition” value was 70.39%. For CCCCc1nc2nc(N)nc(N)c2cc1CCC [TCMDC-137499], the “% Inhibition” value was 32.62%. COc1ccc2nccc([C@@H](O)CN3CCC(NCc4ccc5c(n4)NC(=O)CS5)C(F)C3)c2c1 (stereo partly drawn) [TCMDC-141718] was tested, and the “% Inhibition” value was -27.67%. With O=C(NCCCN1CCC(N2CCCCC2)CC1)c1ccc(N2CCOc3ccccc32)s1 [TCMDC-125271] the “% Inhibition” value was 84.69%. For COc1ccc(-c2ccc(NC(=O)c3cccc(Cl)c3)cc2)cc1CN(C)CCN(C)C [TCMDC-133335], the “% Inhibition” value was 14.93%. For Oc1cccc2ccc(Nc3ccccn3)nc12 [TCMDC-125567], the “% Inhibition” value was 43.59%. In the case of COc1ccc(C2CC(=O)C3=C(C2)NC(C)=C(C(=O)OC(C)C)C3c2ccc(O)cc2)cc1OC (stereo not drawn) [TCMDC-125633], the “% Inhibition” value is reported as 43.1%. For COc1cc(OC)cc(-c2nnc(Sc3ccc(C#N)c([N+](=O)[O-])c3)n2C)c1 [TCMDC-135576], the “% Inhibition” value was 42.48%. With Nc1ncc(-c2ccsc2)c2ccc(-c3ccc4cn[nH]c4c3)cc12 [TCMDC-135299] the “% Inhibition” value was 100.9%. Cc1ccc(C(=O)Nc2cccc([N+](=O)[O-])c2)cc1S(=O)(=O)N1CC(C)CC(C)C1 (stereo not shown) [TCMDC-123731] was tested, and the “% Inhibition” value was 8.733%. In the case of CC(C)C[C@H](NC(=O)c1cc2ccccc2s1)C(=O)N[C@H]1CCN(Cc2ccc(I)c(OCCN3CCCC3)c2)C1 [TCMDC-140287], the “% Inhibition” value is reported as 56%. With CC(=O)Nc1ccc(C(=O)Nc2cccc(-c3ccc(-c4nc5ccccc5[nH]4)cc3)c2)cn1 [TCMDC-136827] the “% Inhibition” value was 76.21%. For c1ccc2c(CNc3ccnc(NCc4cccc5ccccc45)n3)cccc2c1 [TCMDC-131861], the “% Inhibition” value was 43.11%. With CCN(CC)S(=O)(=O)c1ccc(Cl)c(C(=O)Nc2ccc3nc(C)sc3c2)c1 [TCMDC-124376] the “% Inhibition” value was 33.54%. For CC(C)(C)c1ccc(CNC(=O)c2cc(CNC3CCNC3)ccc2O)cc1 (stereo not drawn) [TCMDC-140761], the “% Inhibition” value was 47.42%. In the case of Nc1ccc(-c2ccc3ccnc(N)c3c2)cc1 [TCMDC-136763], the “% Inhibition” value is reported as -16.03%. CC(=O)Nc1nc(C(=O)Nc2cccc(-c3ccc4c(cnn4CC4CC4)c3)c2)cs1 [TCMDC-133147] was tested, and the “% Inhibition” value was 49.64%. In the case of CNC(=O)c1cnc(Nc2ccc(OCC(O)CN(C)C)cc2)nc1Nc1cccc(OC(C)C)c1 (stereo not shown) [TCMDC-141389], the “% Inhibition” value is reported as 97.53%. For CN1CCCN(Cc2cccc(-c3cccc(NS(=O)(=O)c4cccc5cccnc45)c3)c2)CC1 [TCMDC-136482], the “% Inhibition” value was 22.96%. Cc1cc(-c2ccc(CNCCc3cccs3)cc2)ccc1S(=O)(=O)NCc1ccccc1 [TCMDC-132473] was tested, and the “% Inhibition” value was 18.33%. In the case of CC(C)N1CCN(C(CN2CCN(CCCOc3ccc4ccccc4c3)CC2)c2ccc(F)cc2)CC1 (stereo not shown) [TCMDC-135495], the “% Inhibition” value is reported as 83.07%. For CN1CCN(CCCN(Cc2ccc(-c3cccc(CNCc4ccc5c(c4)OCO5)c3)cc2)C(=O)CCC2CCCC2)CC1 [TCMDC-140751], the “% Inhibition” value was 61.11%. In the case of COc1ccc2nccc(N3CCC(NCc4ccc5c(n4)NC(=O)CS5)CC3)c2n1 [TCMDC-134652], the “% Inhibition” value is reported as 3.663%. CC(C)Oc1cccc(-c2ccc(C(=O)NCC3CCCN(Cc4cccc(C(F)(F)F)c4)C3)s2)c1 (stereo not shown) [TCMDC-134362] was tested, and the “% Inhibition” value was 86.43%. With O=C1Nc2cccc3c2C1(CCCCN1CC=C(c2c[nH]c4ncccc24)CC1)CCC3 (stereo not shown) [TCMDC-140506] the “% Inhibition” value was -6.886%. With CCCc1ccc(N2C(N)=NC(N)=NC2(C)C)cc1 [TCMDC-137706] the “% Inhibition” value was 5.239%. In the case of O=S(=O)(NCCN1CCCC1)c1ccc(-c2cccc(CNCc3ccc(F)cc3)c2)cc1 [TCMDC-132407], the “% Inhibition” value is reported as 38.56%. For O=C(Nc1ccc(OC2CCN(Cc3ccsc3)C2)c(Cl)c1)c1ccc(F)cc1 (stereo not shown) [TCMDC-133952], the “% Inhibition” value was 22.72%. COc1ccc2nc(C)cc(NN=Cc3ccc(Cl)cc3)c2c1 [TCMDC-123971] was tested, and the “% Inhibition” value was 99.29%. In the case of Cc1ccc2c(NN=Cc3cccc(F)c3)cc(C)nc2c1 [TCMDC-142067], the “% Inhibition” value is reported as 59.3%. For COc1ccc(/C=C/C(=O)Nc2ccc(-c3ccncc3)cc2)cc1CCCN(C)C [TCMDC-132082], the “% Inhibition” value was 72.07%. With O=C(Nc1ccc(NC2=NCCN2)cc1)c1ccc(C(=O)Nc2ccc(NC3=NCCN3)cc2)cc1 [TCMDC-137799] the “% Inhibition” value was 30.06%. For CCOC(=O)C1=C(C)NC2=C(C(=O)CC(C)(C)C2)C1c1ccc(Cl)cc1 (stereo not drawn) [TCMDC-123497], the “% Inhibition” value was 10%. COc1ccc(Nc2ncc(Cl)c(Nc3cccnc3C(N)=O)n2)cc1N1CCN(C)CC1 [TCMDC-134163] was tested, and the “% Inhibition” value was 97.54%. Cc1ccc(NC(=O)c2ccc3ncccc3c2)cc1OC1CCN(Cc2ccsc2)CC1 [TCMDC-134270] was tested, and the “% Inhibition” value was 12.12%. In the case of CC(C)N(CCOc1ccc2c(c1)N(C(=O)Nc1cc(Br)cc(C(F)(F)F)c1)CC2)C(C)C [TCMDC-140250], the “% Inhibition” value is reported as -0.9347%. In the case of COc1ccc(Nc2cc(C)nc(Nc3ccc(NC(C)=O)cc3)n2)cc1 [TCMDC-124979], the “% Inhibition” value is reported as -41.12%. O=C(/C=C/c1ccc(Cl)c(Cl)c1)NC1CCC(CN2CCC(c3c[nH]c4cc(O)ccc34)CC2)CC1 (stereo not shown) [TCMDC-139642] was tested, and the “% Inhibition” value was 41.76%. With CCN(CCCN1CCCCC1)c1cc(C)nc(Nc2cc(C)ccc2C)n1 [TCMDC-132449] the “% Inhibition” value was 18.24%. N#Cc1ccc2c(c1)CCN(CCC1CCC(NC(=O)Nc3ccncc3)CC1)C2 (stereo not shown) [TCMDC-139300] was tested, and the “% Inhibition” value was -15.77%. For O=C(Nc1ccc(Cl)c(C(F)(F)F)c1)Nc1ccc(Cl)c(C(F)(F)F)c1 [TCMDC-137559], the “% Inhibition” value was -42.31%. Cc1ccc(CNC(=O)[C@H](Cc2ccccc2)Nc2cc(C)nc(Nc3ccccc3)n2)cc1 [TCMDC-134858] was tested, and the “% Inhibition” value was 7.065%. For OCCc1ccc(Nc2nccc(-c3nnc4ccccn34)n2)cc1 [TCMDC-138924], the “% Inhibition” value was -13.1%. Cc1cc(N2CCC(N(C)C)C2)nc(Nc2ccc(Cl)cc2)n1 (stereo not shown) [TCMDC-137011] was tested, and the “% Inhibition” value was -3.517%. CCOC(=O)c1ccc(NC(=O)N[C@@H](Cc2ccccc2)C(=O)NC2CCN(Cc3ccc(OCCCN(C)C)cc3)C2)cc1 (stereo partly shown) [TCMDC-140501] was tested, and the “% Inhibition” value was 106.4%. COc1cc(C(=O)Nc2cccc(-c3cn4ccc(C)cc4n3)c2)cc(OC)c1OC [TCMDC-125384] was tested, and the “% Inhibition” value was 26.29%. For CCN(c1ccc(O)c(CN2CCCCC2)c1)c1ccc([N+](=O)[O-])cn1 [TCMDC-138001], the “% Inhibition” value was 10.77%. With Brc1cnc(NC2=NCCN2)c(Br)c1 [TCMDC-131680] the “% Inhibition” value was 12.04%. For O=C(Nc1ccc(OC2CCN(Cc3ccco3)C2)c(Cl)c1)c1ccc2ncccc2c1 (stereo not shown) [TCMDC-133987], the “% Inhibition” value was 24.52%. In the case of Cc1cccc2nc(-c3cccc(-c4cccc(CNCC5CCCO5)c4)c3)[nH]c12.O=C(O)C(F)(F)F (stereo not shown) [TCMDC-133104], the “% Inhibition” value is reported as 76.66%. For CCOc1cc(C(=O)N[C@@H](Cc2ccccc2)[C@H](O)CNCc2cccc(OC)c2)cc(N2CCCCS2(=O)=O)c1 [TCMDC-134521], the “% Inhibition” value was -19.61%. For CCNc1cc(C(=O)N[C@@H](Cc2ccccc2)[C@H](O)CN[C@H](C)C(C)(C)C)cc(N2CCCCS2(=O)=O)c1 [TCMDC-135194], the “% Inhibition” value was 4.242%. Cc1ccc(Cc2cccc3nc(N)nc(N)c23)cc1 [TCMDC-137730] was tested, and the “% Inhibition” value was -6.399%. CCCC(=O)Nc1ccc(OCCCN(Cc2ccccc2F)c2ccc(C#N)c(C(F)(F)F)c2)cc1 [TCMDC-135449] was tested, and the “% Inhibition” value was 24.41%. With CCNc1cc(C(=O)N[C@@H](Cc2ccccc2)[C@H](O)CNC2CCC(C)(C)C2)cc(N2CCCCS2(=O)=O)c1 (stereo partly shown) [TCMDC-135302] the “% Inhibition” value was 9.387%. In the case of Cc1cc2nc(-c3ccc(/C=C/C(=O)NC4CCN(Cc5ccccc5)CC4)cc3)[nH]c2cc1C [TCMDC-140434], the “% Inhibition” value is reported as 78.1%. In the case of CC(C)c1ccc(CN2CCC(NC(=O)c3ccc(-c4cccc(F)c4)s3)CC2)cc1 [TCMDC-134346], the “% Inhibition” value is reported as -27.58%. With Cc1ccc(C2=NNC3(S2)C(=O)Nc2ccc(C)cc23)cc1 (stereo not shown) [TCMDC-123866] the “% Inhibition” value was 44.96%. CCCOC(=O)C1=C(C)NC2=C(C(=O)CC(c3ccc(OC)c(OC)c3)C2)C1c1cccc(O)c1 (stereo not shown) [TCMDC-125632] was tested, and the “% Inhibition” value was 53.3%. For COc1ccc(CNC(=O)NC2CCN(c3ccnc(Nc4ccc(F)cc4)n3)CC2)cc1 [TCMDC-133631], the “% Inhibition” value was 1.923%. For COc1ccc(OC)c(C=CC(=O)NC2CCC(CN3CCC(c4c[nH]c5ccccc45)CC3)CC2)c1 (stereo not drawn) [TCMDC-139893], the “% Inhibition” value was 103%. With CCN(CC)c1nc(Nc2cc(C)ccc2C)nc(Nc2ccccc2O)n1 [TCMDC-125766] the “% Inhibition” value was -38.82%.
